# Measurements: paper PMC8384837, “Expanding the binding specificity for RNA recognition by a PUF domain”
# What was measured:
# Experiment in all cases: yeast three-hybrid, YBZ-1, SC-Leu-His + 0.5 mM 3-AT, 4 days
# Settings in all cases: tags: N-Gal4 AD-HA kept; label: inside an RPR1-promoter hybrid RNA with tandem MS2 sites; ssRNA
# [1] = target: PUM1 PUF domain R3-THE R4-TFR R7-NPG (Homo sapiens, UniProt Q14671 828-1176, C935T;R936H;Q939E;N971T;H972F;Q975R;S1079N;N1080P;E1083G)
# Method in brief: (§1)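 The interaction score is the logarithmic change in variant frequency from input to selection. It uses log2, with a pseudocount of 1 for absent variants, and frequencies came from PCR-amplified, Illumina-sequenced repeat regions. The libraries were Pumilio-1 PUF domains randomized at the three base-contacting residues per repeat, co-expressed with matching RNA elements in strain YBZ-1 (LexA–MS2 coat fusion, HIS3 reporter). Plating lasted four days on SC-Leu (input) or SC-Leu-His + 0.5 mM 3-AT (selection).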
# PUM1 PUF domain R4-SCS = PUM1 PUF domain R4-SCS (Homo sapiens, UniProt Q14671 828-1176, N971S;H972C;Q975S)
# Method in brief: as §1
# PUM1 PUF domain R4-SNF = PUM1 PUF domain R4-SNF (Homo sapiens, UniProt Q14671 828-1176, N971S;H972N;Q975F)
# Method in brief: as §1
# PUM1 PUF domain R5-RSN = PUM1 PUF domain R5-RSN (Homo sapiens, UniProt Q14671 828-1176, C1007R;R1008S;Q1011N)
# Method in brief: as §1
# PUM1 PUF domain R5-RAI = PUM1 PUF domain R5-RAI (Homo sapiens, UniProt Q14671 828-1176, C1007R;R1008A;Q1011I)
# Method in brief: as §1
# PUM1 PUF domain R5-TKR = PUM1 PUF domain R5-TKR (Homo sapiens, UniProt Q14671 828-1176, C1007T;R1008K;Q1011R)
# Method in brief: as §1
# PUM1 PUF domain R5-KAD = PUM1 PUF domain R5-KAD (Homo sapiens, UniProt Q14671 828-1176, C1007K;R1008A;Q1011D)
# Method in brief: as §1
# PUM1 PUF domain R5-DLR = PUM1 PUF domain R5-DLR (Homo sapiens, UniProt Q14671 828-1176, C1007D;R1008L;Q1011R)
# Method in brief: as §1
# PUM1 PUF domain R5-MRE = PUM1 PUF domain R5-MRE (Homo sapiens, UniProt Q14671 828-1176, C1007M;Q1011E)
# Method in brief: as §1
# PUM1 PUF domain R3-DNE = PUM1 PUF domain R3-DNE (Homo sapiens, UniProt Q14671 828-1176, C935D;R936N;Q939E)
# Method in brief: as §1
# PUM1 PUF domain R3-YRG = PUM1 PUF domain R3-YRG (Homo sapiens, UniProt Q14671 828-1176, C935Y;Q939G)
# Method in brief: as §1
# PUM1 PUF domain R5-RAI, sequence (Q14671 828-1176 C1007R/R1008A/Q1011I): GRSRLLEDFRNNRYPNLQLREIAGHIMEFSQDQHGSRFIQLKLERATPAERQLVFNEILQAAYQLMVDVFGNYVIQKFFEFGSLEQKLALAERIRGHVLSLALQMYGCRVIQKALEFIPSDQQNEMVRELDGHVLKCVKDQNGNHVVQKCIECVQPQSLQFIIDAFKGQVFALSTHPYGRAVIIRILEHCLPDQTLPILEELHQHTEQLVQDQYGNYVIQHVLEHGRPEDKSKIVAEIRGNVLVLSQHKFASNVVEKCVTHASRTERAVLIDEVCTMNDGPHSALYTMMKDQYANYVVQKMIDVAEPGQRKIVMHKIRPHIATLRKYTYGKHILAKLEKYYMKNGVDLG
# PUM1 PUF domain R5-RSN, sequence (Q14671 828-1176 C1007R/R1008S/Q1011N): as the sequence (Q14671 828-1176 C1007R/R1008A/Q1011I) above, with A181S, I184N counted along it
# PUM1 PUF domain R5-TKR, sequence (Q14671 828-1176 C1007T/R1008K/Q1011R): as the sequence (Q14671 828-1176 C1007R/R1008A/Q1011I) above, with R180T, A181K, I184R counted along it
# PUM1 PUF domain R5-MRE, sequence (Q14671 828-1176 C1007M/Q1011E): as the sequence (Q14671 828-1176 C1007R/R1008A/Q1011I) above, with R180M, A181R, I184E counted along it
# PUM1 PUF domain R4-SNF, sequence (Q14671 828-1176 N971S/H972N/Q975F): as the sequence (Q14671 828-1176 C1007R/R1008A/Q1011I) above, with N144S, H145N, Q148F, R180C, A181R, I184Q counted along it
# PUM1 PUF domain R3-YRG, sequence (Q14671 828-1176 C935Y/Q939G): as the sequence (Q14671 828-1176 C1007R/R1008A/Q1011I) above, with C108Y, Q112G, R180C, A181R, I184Q counted along it
# PUM1 PUF domain R3-DNE, sequence (Q14671 828-1176 C935D/R936N/Q939E): as the sequence (Q14671 828-1176 C1007R/R1008A/Q1011I) above, with C108D, R109N, Q112E, R180C, A181R, I184Q counted along it
# PUM1 PUF domain R3-THE R4-TFR R7-NPG, sequence (Q14671 828-1176 C935T/R936H/Q939E/N971T/H972F/Q975R/S1079N/N1080P/E1083G): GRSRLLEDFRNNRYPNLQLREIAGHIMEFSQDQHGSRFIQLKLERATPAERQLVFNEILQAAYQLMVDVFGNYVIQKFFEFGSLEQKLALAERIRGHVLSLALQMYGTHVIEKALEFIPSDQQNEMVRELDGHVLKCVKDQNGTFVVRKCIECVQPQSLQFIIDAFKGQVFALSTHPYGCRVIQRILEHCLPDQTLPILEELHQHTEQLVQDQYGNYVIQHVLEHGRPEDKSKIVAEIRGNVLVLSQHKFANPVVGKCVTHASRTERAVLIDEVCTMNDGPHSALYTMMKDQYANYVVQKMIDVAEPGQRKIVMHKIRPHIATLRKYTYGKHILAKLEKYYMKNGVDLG
# PUM1 PUF domain R4-SCS, sequence (Q14671 828-1176 N971S/H972C/Q975S): as the sequence (Q14671 828-1176 C1007R/R1008A/Q1011I) above, with N144S, H145C, Q148S, R180C, A181R, I184Q counted along it
# PUM1 PUF domain R5-KAD, sequence (Q14671 828-1176 C1007K/R1008A/Q1011D): as the sequence (Q14671 828-1176 C1007R/R1008A/Q1011I) above, with R180K, I184D counted along it
# PUM1 PUF domain R5-DLR, sequence (Q14671 828-1176 C1007D/R1008L/Q1011R): as the sequence (Q14671 828-1176 C1007R/R1008A/Q1011I) above, with R180D, A181L, I184R counted along it
sequence,measurement,setting,value
GGCUAGAACUAGUGGAUCCCCCGGCGCCCGGCGGCUCGAGCCCGGGUAAGUUUACGUAGUCUGCAUGCCGCCGGGCGCCAUGCCUGCAGGUCGACUCUAGAAAACAUG,binding signal,[1],5.28 log2 enrichment (interaction score)
GGCUAGAACUAGUGGAUCCCCCGGCGCCCGGCGGCUCGAGCCCGGGUAAGUGUACAUAGUCUGCAUGCCGCCGGGCGCCAUGCCUGCAGGUCGACUCUAGAAAACAUG,binding signal,PUM1 PUF domain R4-SCS,0.74 log2 enrichment (interaction score)
same,binding signal,PUM1 PUF domain R4-SNF,3.39 log2 enrichment (interaction score)
GGCUAGAACUAGUGGAUCCCCCGGCGCCCGGCGGCUCGAGCCCGGGUAAGUGUCAAUAGUCUGCAUGCCGCCGGGCGCCAUGCCUGCAGGUCGACUCUAGAAAACAUG,binding signal,PUM1 PUF domain R5-RSN,3.76 log2 enrichment (interaction score)
same,binding signal,PUM1 PUF domain R5-RAI,0.78 log2 enrichment (interaction score)
same,binding signal,PUM1 PUF domain R5-TKR,6.59 log2 enrichment (interaction score)
same,binding signal,PUM1 PUF domain R5-KAD,2.78 log2 enrichment (interaction score)
same,binding signal,PUM1 PUF domain R5-DLR,4.71 log2 enrichment (interaction score)
GGCUAGAACUAGUGGAUCCCCCGGCGCCCGGCGGCUCGAGCCCGGGUAAGUGUUAAUAGUCUGCAUGCCGCCGGGCGCCAUGCCUGCAGGUCGACUCUAGAAAACAUG,binding signal,PUM1 PUF domain R5-RSN,3.26 log2 enrichment (interaction score)
same,binding signal,PUM1 PUF domain R5-RAI,2.49 log2 enrichment (interaction score)
same,binding signal,PUM1 PUF domain R5-MRE,0.96 log2 enrichment (interaction score)
GGCUAGAACUAGUGGAUCCCCCGGCGCCCGGCGGCUCGAGCCCGGGUAAGUGUAAGUAGUCUGCAUGCCGCCGGGCGCCAUGCCUGCAGGUCGACUCUAGAAAACAUG,binding signal,PUM1 PUF domain R3-DNE,3.35 log2 enrichment (interaction score)
same,binding signal,PUM1 PUF domain R3-YRG,3.84 log2 enrichment (interaction score)
